Measured values published in PMC11006913.
Residue numbers refer to the chain shown, from its start.

Experiments:
Experiment in all cases: PBM; 200 nM protein, PBS
Settings in all cases: dsDNA, one strand shown
PAX4 [1] = biological target: T1, PAX4 (Homo sapiens, UniProt O43316 9-242, R200K)
T1 sequence: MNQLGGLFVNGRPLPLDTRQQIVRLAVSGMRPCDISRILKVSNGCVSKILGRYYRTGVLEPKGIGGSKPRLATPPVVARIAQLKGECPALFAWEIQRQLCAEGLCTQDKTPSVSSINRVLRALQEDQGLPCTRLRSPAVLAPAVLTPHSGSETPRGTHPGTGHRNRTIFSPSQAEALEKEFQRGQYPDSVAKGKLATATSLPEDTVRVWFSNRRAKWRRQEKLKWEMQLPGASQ

PAX4 [2] = biological target: T2, PAX4 (Homo sapiens, UniProt O43316 9-242)
T2 sequence: T1 sequence with K192R

HOXB6 [3] = biological target: HOXB6 (Homo sapiens, UniProt P17509 132-218, K202E)
PAX4 [4] = biological target: T3, PAX4 (Homo sapiens, UniProt O43316 9-242, R200Q)
T3 sequence: T1 sequence with K192Q

PAX4 [5] = biological target: T4, PAX4 (Homo sapiens, UniProt O43316 9-242, F177V)
T4 sequence: T1 sequence with F169V, K192R

PAX4 [6] = biological target: T5, PAX4 (Homo sapiens, UniProt O43316 9-242, F177Y)
T5 sequence: T1 sequence with F169Y, K192R

PAX4 [7] = biological target: T6, PAX4 (Homo sapiens, UniProt O43316 9-242, R227W)
T6 sequence: T1 sequence with K192R, R219W

HOXB6 [8] = biological target: HOXB6 (Homo sapiens, UniProt P17509 132-218)
ALX4 [9] = biological target: ALX4 (Homo sapiens, UniProt Q9H161 200-286)
ALX4 [10] = biological target: ALX4 (Homo sapiens, UniProt Q9H161 200-286, Q225E)
ALX3 [11] = biological target: ALX3 (Homo sapiens, UniProt O95076 139-225, N203Q)
ALX3 [12] = biological target: ALX3 (Homo sapiens, UniProt O95076 139-225)
ALX3 [13] = biological target: ALX3 (Homo sapiens, UniProt O95076 139-225, L168Q)
ALX3 [14] = biological target: ALX3 (Homo sapiens, UniProt O95076 139-225, L168V)
ALX3 [15] = biological target: ALX3 (Homo sapiens, UniProt O95076 139-225, N203S)
PROP1 [16] = biological target: PROP1 (Homo sapiens, UniProt O75360 56-141)
PROP1 [17] = biological target: PROP1 (Homo sapiens, UniProt O75360 56-141, R99H)
PROP1 [18] = biological target: PROP1 (Homo sapiens, UniProt O75360 56-141, F88S)
MSX2 [19] = biological target: MSX2 (Homo sapiens, UniProt P35548 130-214, R199I)
MSX2 [20] = biological target: MSX2 (Homo sapiens, UniProt P35548 130-214)
MSX2 [21] = biological target: MSX2 (Homo sapiens, UniProt P35548 130-214, F161Y)
ALX1 [22] = biological target: ALX1 (Homo sapiens, UniProt Q15699 118-204, L144V)
ALX1 [23] = biological target: ALX1 (Homo sapiens, UniProt Q15699 118-204, L144R)
ALX1 [24] = biological target: ALX1 (Homo sapiens, UniProt Q15699 118-204)
Chain of ALX1 (Homo sapiens, UniProt Q15699 118-204) (Q15699 118-204): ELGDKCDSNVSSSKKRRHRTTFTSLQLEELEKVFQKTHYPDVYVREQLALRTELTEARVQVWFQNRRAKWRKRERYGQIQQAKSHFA

Chain of ALX4 (Homo sapiens, UniProt Q9H161 200-286) (Q9H161 200-286): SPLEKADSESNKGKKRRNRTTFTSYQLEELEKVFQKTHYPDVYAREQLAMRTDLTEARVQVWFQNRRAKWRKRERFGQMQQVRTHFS
Chain of ALX4 (Homo sapiens, UniProt Q9H161 200-286, Q225E) (Q9H161 200-286 Q225E): as the sequence (Q9H161 200-286) above, with Q26E counted along it
Chain of ALX1 (Homo sapiens, UniProt Q15699 118-204, L144V) (Q15699 118-204 L144V): as the sequence (Q15699 118-204) above, with L27V counted along it
Chain of HOXB6 (Homo sapiens, UniProt P17509 132-218, K202E) (P17509 132-218 K202E): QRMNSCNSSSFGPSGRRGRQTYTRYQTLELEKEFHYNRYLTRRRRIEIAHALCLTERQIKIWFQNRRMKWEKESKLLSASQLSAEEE
Chain of ALX1 (Homo sapiens, UniProt Q15699 118-204, L144R) (Q15699 118-204 L144R): as the sequence (Q15699 118-204) above, with L27R counted along it
Chain of HOXB6 (Homo sapiens, UniProt P17509 132-218) (P17509 132-218): as the sequence (P17509 132-218 K202E) above, with E71K counted along it
Chain of ALX3 (Homo sapiens, UniProt O95076 139-225, L168Q) (O95076 139-225 L168Q): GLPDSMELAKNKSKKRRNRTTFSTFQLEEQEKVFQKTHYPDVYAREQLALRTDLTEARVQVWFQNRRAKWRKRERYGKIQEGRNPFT
Chain of ALX3 (Homo sapiens, UniProt O95076 139-225, N203S) (O95076 139-225 N203S): as the sequence (O95076 139-225 L168Q) above, with Q30L, N65S counted along it
Chain of ALX3 (Homo sapiens, UniProt O95076 139-225, N203Q) (O95076 139-225 N203Q): as the sequence (O95076 139-225 L168Q) above, with Q30L, N65Q counted along it
Chain of ALX3 (Homo sapiens, UniProt O95076 139-225, L168V) (O95076 139-225 L168V): as the sequence (O95076 139-225 L168Q) above, with Q30V counted along it
Chain of PROP1 (Homo sapiens, UniProt O75360 56-141) (O75360 56-141): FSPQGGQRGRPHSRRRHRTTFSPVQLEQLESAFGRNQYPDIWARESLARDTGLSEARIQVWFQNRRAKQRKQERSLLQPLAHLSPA
Chain of MSX2 (Homo sapiens, UniProt P35548 130-214) (P35548 130-214): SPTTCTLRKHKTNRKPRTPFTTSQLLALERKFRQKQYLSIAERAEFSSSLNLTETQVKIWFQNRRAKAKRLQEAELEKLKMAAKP
Chain of MSX2 (Homo sapiens, UniProt P35548 130-214, R199I) (P35548 130-214 R199I): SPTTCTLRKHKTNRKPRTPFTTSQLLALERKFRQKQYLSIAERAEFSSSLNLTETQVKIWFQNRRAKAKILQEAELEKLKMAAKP
Chain of PROP1 (Homo sapiens, UniProt O75360 56-141, F88S) (O75360 56-141 F88S): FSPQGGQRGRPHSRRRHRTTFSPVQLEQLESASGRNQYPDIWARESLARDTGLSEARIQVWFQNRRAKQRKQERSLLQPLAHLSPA
Chain of MSX2 (Homo sapiens, UniProt P35548 130-214, F161Y) (P35548 130-214 F161Y): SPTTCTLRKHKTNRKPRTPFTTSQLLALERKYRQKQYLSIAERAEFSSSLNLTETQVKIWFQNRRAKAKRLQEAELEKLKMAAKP
Chain of PROP1 (Homo sapiens, UniProt O75360 56-141, R99H) (O75360 56-141 R99H): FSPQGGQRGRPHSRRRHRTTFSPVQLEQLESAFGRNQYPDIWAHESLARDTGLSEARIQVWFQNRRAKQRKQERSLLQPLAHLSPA
Chain of ALX3 (Homo sapiens, UniProt O95076 139-225) (O95076 139-225): as the sequence (O95076 139-225 L168Q) above, with Q30L counted along it

Sequence: AAGGGGGA
- binding signal (PAX4 [1]): 9.21 upbm affinity estimate (log intensity, higher = more binding, comparable within an allelic series)
- binding signal (PAX4 [2]): 9.23 upbm affinity estimate (log intensity, higher = more binding, comparable within an allelic series)
- binding signal (HOXB6 [3]): 8.87 upbm affinity estimate (log intensity, higher = more binding, comparable within an allelic series)
- binding signal (PAX4 [4]): 9.23 upbm affinity estimate (log intensity, higher = more binding, comparable within an allelic series)
- binding signal (PAX4 [5]): 9.11 upbm affinity estimate (log intensity, higher = more binding, comparable within an allelic series)
- binding signal (PAX4 [6]): 9.2 upbm affinity estimate (log intensity, higher = more binding, comparable within an allelic series)
- binding signal (PAX4 [7]): 9.25 upbm affinity estimate (log intensity, higher = more binding, comparable within an allelic series)
- binding signal (HOXB6 [8]): 8.75 upbm affinity estimate (log intensity, higher = more binding, comparable within an allelic series)

Sequence: GAGAGCGC
- binding signal (ALX4 [9]): 7.97 upbm affinity estimate (log intensity, higher = more binding, comparable within an allelic series)
- binding signal (ALX4 [10]): 8.13 upbm affinity estimate (log intensity, higher = more binding, comparable within an allelic series)
- binding signal (ALX3 [11]): 7.72 upbm affinity estimate (log intensity, higher = more binding, comparable within an allelic series)
- binding signal (ALX3 [12]): 7.6 upbm affinity estimate (log intensity, higher = more binding, comparable within an allelic series)
- binding signal (ALX3 [13]): 7.75 upbm affinity estimate (log intensity, higher = more binding, comparable within an allelic series)
- binding signal (ALX3 [14]): 7.76 upbm affinity estimate (log intensity, higher = more binding, comparable within an allelic series)
- binding signal (ALX3 [15]): 7.72 upbm affinity estimate (log intensity, higher = more binding, comparable within an allelic series)

Sequence: TGCCAGCA
- binding signal (ALX4 [9]): 8.19 upbm affinity estimate (log intensity, higher = more binding, comparable within an allelic series)
- binding signal (ALX4 [10]): 8.28 upbm affinity estimate (log intensity, higher = more binding, comparable within an allelic series)
- binding signal (PROP1 [16]): 6.8 upbm affinity estimate (log intensity, higher = more binding, comparable within an allelic series)
- binding signal (PROP1 [17]): 6.79 upbm affinity estimate (log intensity, higher = more binding, comparable within an allelic series)
- binding signal (PROP1 [18]): 6.93 upbm affinity estimate (log intensity, higher = more binding, comparable within an allelic series)

Sequence: AGTCCGGC
- binding signal (PAX4 [1]): 9.22 upbm affinity estimate (log intensity, higher = more binding, comparable within an allelic series)
- binding signal (PAX4 [2]): 9.22 upbm affinity estimate (log intensity, higher = more binding, comparable within an allelic series)
- binding signal (HOXB6 [3]): 8.99 upbm affinity estimate (log intensity, higher = more binding, comparable within an allelic series)
- binding signal (PAX4 [4]): 9.29 upbm affinity estimate (log intensity, higher = more binding, comparable within an allelic series)
- binding signal (PAX4 [5]): 9.3 upbm affinity estimate (log intensity, higher = more binding, comparable within an allelic series)
- binding signal (PAX4 [6]): 9.32 upbm affinity estimate (log intensity, higher = more binding, comparable within an allelic series)
- binding signal (PAX4 [7]): 9.3 upbm affinity estimate (log intensity, higher = more binding, comparable within an allelic series)
- binding signal (HOXB6 [8]): 8.89 upbm affinity estimate (log intensity, higher = more binding, comparable within an allelic series)

Sequence: CCAGGACG
- binding signal (ALX4 [9]): 8.2 upbm affinity estimate (log intensity, higher = more binding, comparable within an allelic series)
- binding signal (ALX4 [10]): 8.31 upbm affinity estimate (log intensity, higher = more binding, comparable within an allelic series)

Sequence: CGTGGAGC
- binding signal (ALX4 [9]): 8.15 upbm affinity estimate (log intensity, higher = more binding, comparable within an allelic series)
- binding signal (ALX4 [10]): 8.37 upbm affinity estimate (log intensity, higher = more binding, comparable within an allelic series)
- binding signal (MSX2 [19]): 9.58 upbm affinity estimate (log intensity, higher = more binding, comparable within an allelic series)
- binding signal (MSX2 [20]): 9.61 upbm affinity estimate (log intensity, higher = more binding, comparable within an allelic series)
- binding signal (MSX2 [21]): 9.61 upbm affinity estimate (log intensity, higher = more binding, comparable within an allelic series)

Sequence: AAATTAGT
- binding signal (ALX4 [9]): 13.5 upbm affinity estimate (log intensity, higher = more binding, comparable within an allelic series)
- binding signal (ALX4 [10]): 12.5 upbm affinity estimate (log intensity, higher = more binding, comparable within an allelic series)
- binding signal (ALX1 [22]): 11.4 upbm affinity estimate (log intensity, higher = more binding, comparable within an allelic series)
- binding signal (PAX4 [4]): 12 upbm affinity estimate (log intensity, higher = more binding, comparable within an allelic series)
- binding signal (ALX1 [23]): 10.9 upbm affinity estimate (log intensity, higher = more binding, comparable within an allelic series)
- binding signal (PAX4 [7]): 10.9 upbm affinity estimate (log intensity, higher = more binding, comparable within an allelic series)
- binding signal (ALX1 [24]): 12.1 upbm affinity estimate (log intensity, higher = more binding, comparable within an allelic series)

Sequence: AATTTTCA
- binding signal (ALX4 [9]): 11.5 upbm affinity estimate (log intensity, higher = more binding, comparable within an allelic series)
- binding signal (ALX4 [10]): 10.4 upbm affinity estimate (log intensity, higher = more binding, comparable within an allelic series)
- binding signal (ALX1 [22]): 9.64 upbm affinity estimate (log intensity, higher = more binding, comparable within an allelic series)
- binding signal (ALX1 [23]): 9.33 upbm affinity estimate (log intensity, higher = more binding, comparable within an allelic series)
- binding signal (ALX1 [24]): 10 upbm affinity estimate (log intensity, higher = more binding, comparable within an allelic series)
